Results as given in PubChem BioAssay AID1508611 (The Scripps Research Institute Molecular Screening Center, 2020).
Among all 6,700 compounds or so, about 20 (0.3%) were called active. The list comes from a sample in which actives are over-represented; it also holds similar structures and randomly drawn compounds. Values without a mark were called inactive.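 The calls were made as follows: active = mean percent activation in the counterscreen above 29.09%; inactive = the rest.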

What follows are compounds tested against Glucose-dependent insulinotropic receptor (Homo sapiens) (UniProt Q8TDV5) (assay: off-target GPR119 activation – cell-based, PathHunter beta-arrestin, luminescence, triplicate, counter-screen for GPR151 activator project (AID 1508611)). Settings: GPR119 PathHunter beta-arrestin cells, 90 min, at 11.2 µM, hits give high values, 0 = compound-well median, 100 = enzyme-acceptor control.
Glucose-dependent insulinotropic receptor (Homo sapiens), sequence (Q8TDV5 whole entry, looked up): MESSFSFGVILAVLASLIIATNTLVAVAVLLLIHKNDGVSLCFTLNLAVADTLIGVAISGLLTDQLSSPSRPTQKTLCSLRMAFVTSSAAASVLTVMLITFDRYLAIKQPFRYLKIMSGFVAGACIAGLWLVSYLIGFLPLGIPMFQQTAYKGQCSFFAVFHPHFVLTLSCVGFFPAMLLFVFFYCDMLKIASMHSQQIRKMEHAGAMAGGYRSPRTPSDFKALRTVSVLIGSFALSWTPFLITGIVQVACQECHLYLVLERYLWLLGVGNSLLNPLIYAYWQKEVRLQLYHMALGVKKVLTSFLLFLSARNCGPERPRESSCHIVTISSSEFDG

Row | Compound | activation
1 | COc1cccc(C2SCC(=O)N2c2cccc(C)c2)c1OC (stereo unspecified) | 13.2%
2 | COc1ccc(OC)c(NC(=S)Nc2ccccn2)c1 | -19.3%
3 | O=C(CCc1nnc(CCCCc2ccccc2)o1)N1CCC(N2CCSCC2)CC1 | 0.58%
4 | CCOC(=O)c1cccc(NC(=O)CCCOc2ccc(OC)cc2)c1 | -2.39%
5 | O=C(Nc1cccc(N2CCC(NCc3ccon3)CC2)c1)c1cccnc1 | 18.2%
6 | C=CCN1C(=O)CC(C(=O)OC)C12CCN(C1CCN(C(=O)OCC)CC1)CC2 (stereo unspecified) | -5.11%
7 | COc1cccc(C(=O)NC(=S)Nc2ccc(OC)cc2OC)c1 | 5.05%
8 | C=CCSC1=C(C#N)C(c2ccc(Cl)cc2Cl)CC(=O)N1 (stereo unspecified) | -2.2%
9 | CCCN1C(=O)c2ccc(C(=O)Nc3ccc(C(C)=O)cc3)cc2C1=O | 0.52%
10 | CCC1C(=O)NCCN1Cc1ccc2c(c1)CN(Cc1c[nH]c3ccccc13)CCO2 (stereo unspecified) | -4.8%
11 | O=C(Cn1c(=S)nc2ccccn21)N1CCc2ccccc2C1 | 4.38%
12 | CCc1ccc(S(=O)(=O)NCCOc2cc(N3CCOCC3)ncn2)cc1 | 0.5%
13 | CC(C)N1CCc2c(sc(NC(=O)Cc3ccccc3)c2C#N)C1 | -3.52%
14 | Cc1nnc(SCC(=O)NCc2ccccc2)s1 | -8.49%
15 | COc1cc(NC(=O)c2sc3ncnc(N4CCCCC4)c3c2C)cc(OC)c1OC | 0.56%
16 | CC(C(=O)NCCN1CCOCC1)n1c2ccccc2c2cn[nH]c(=O)c21 (stereo unspecified) | 5.53%
17 | COc1ccc(C(=O)Nc2sc3c(c2C(N)=O)CCCC3)cc1 | -10%
18 | CC1=C(C(=O)Nc2cccc(F)c2)C(c2ccccn2)C2=C(CCCC2=O)N1 (stereo unspecified) | 0.3%
19 | O=C(O)COc1ccc(N2C(=O)C(=O)/C(=C(\O)c3ccccc3)C2c2ccc(Cl)cc2Cl)cc1 (stereo unspecified) | 1.15%
20 | COc1ccc(C(=O)Cc2cc3ccccc3oc2=O)c(OC)c1 | -8.7%
21 | CC(C)(C)NC(=O)Cc1coc2ccc3ccccc3c12 | -5.33%
22 | CCOc1ccc(/C=C2N=C(/C=C/c3cccc(Cl)c3Cl)OC\2=O)cc1 | 0.65%
23 | O=C(N/N=C/c1cc(Cl)ccc1O)c1cc(-c2ccccc2)n[nH]1 | -13.8%

Row | Compound | activation
24 | CCN(CC)C(=O)C1CCCN(c2cccc(C(=O)NCCc3ccc(OC)cc3)n2)C1 (stereo unspecified) | -12.6%
25 | COc1cc(OC)cc(C(=O)Nc2ccc3c4c(cccc24)CC3)c1 | 9.11%
26 | CCOC(=O)c1sc(NC(=O)CSc2ncccn2)c(C#N)c1C | 2.97%
27 | O=C(CN1C(=O)CCC1=O)Nc1ccc(S(=O)(=O)N2CCOCC2)cc1 | 9.75%
28 | COc1ccc(/C=C(\C#N)C(=O)Nc2cccc(S(=O)(=O)N3CCCCC3)c2)cc1 | -10.3%
29 | Oc1ccc(Cn2cc[nH]c2=S)cc1 | -8.52%
30 | Cc1ccccc1C(=O)NCc1nc(-c2ccc(Cl)cc2)no1 | 10.3%
31 | Cc1cnc(Nc2ccc(N3CCOCC3)cc2)nc1NCc1cccc(C(F)(F)F)c1 | 15.3%
32 | C[C@H]1Cc2c(COc3ccccc3)nc3c(c2CO1)CN(C(=O)NCc1ccco1)CC3 | 9.06%
33 | CCCn1ncc(CN2CCCC(N3CCC(CO)CC3)C2)c1C (stereo unspecified) | 1.74%
34 | C=CCNC(=O)C(=O)NCC1OCCCN1S(=O)(=O)c1ccccc1 (stereo unspecified) | -6.88%
35 | COc1ccc(C(=O)Nc2ccc(S(=O)(=O)NC(C)C)cc2)cc1 | 13.4%
36 | COc1ccccc1C(=O)N/C(=C\c1ccc2c(c1)OCO2)C(N)=O | 4.53%
37 | COCCNC(=S)N1CCN(c2ccccc2OC)CC1 | -11.2%
38 | CCSc1nc2sccn2c(=O)c1C(=O)NC(Cc1ccccn1)C(F)(F)F (stereo unspecified) | -3.52%
39 | COCCN1C(=O)CC(CC(=O)NCc2nc3ccccc3[nH]2)(c2ccccc2C)C1=O (stereo unspecified) | 3.87%
40 | c1ccc(-c2nc(-c3cccs3)[nH]c2-c2cccs2)cc1 | -1.67%
41 | O=C(N/N=C/c1cccc(Cl)c1Cl)c1cccs1 | -19.1%
42 | Cc1ccc(NC(=O)CSc2nnc(-c3ccc(N)cc3)n2C)cc1Cl | 5.44%
43 | Cc1ccc(N2C(=O)CC(N3CCN(Cc4ccc(Cl)cc4)CC3)C2=O)cc1Cl (stereo unspecified) | 6.82%
44 | COC(=O)[C@@H]1CC[C@H](C)[C@@H](c2ccc(C)cc2)N1C(=O)c1ccc(/C=N/O[C@H](C)c2cn([C@@H]3COC[C@H]3O)nn2)cc1 | -5.11%
45 | CC(=O)c1c(C)[nH]c(C(=O)N2CCN(c3ccc(Cl)cc3)CC2)c1C | 2.38%
46 | CCC(C)Nc1nc2c(c(=O)[nH]c(=O)n2C)n1CC(O)COC(C)C (stereo unspecified) | -3.29%

Row | Compound | activation
47 | COc1ccc(-c2nnc(SCCC#N)o2)cc1 | -4.81%
48 | N#Cc1ccc(N2CCN(CCCNC(=O)Nc3ccccc3)CC2)cc1 | -8.24%
49 | NC(=O)C1CCN(C(=O)c2ccc(-c3ccccc3)cc2)CC1 | -13.1%
50 | O=C(CC12CC3CC(CC(C3)C1)C2)Nc1ccc2oc(=O)ccc2c1 | -8.76%
51 | CC(C)n1c(Nc2ccc3ncccc3c2)nc2c(NC3CC3)ncnc21 | 3.65%
52 | O=C(COc1ccc(S(=O)(=O)NCCc2ccccc2)cc1)NC1CC1 | -10.3%
53 | O=C(C(Cc1ccccc1)N1C(=O)C2C3c4ccccc4C(c4ccccc43)C2C1=O)N1CCOCC1 (stereo unspecified) | 7.72%
54 | CC(C)n1c(=O)[nH]c2c(C(N)=O)nc(-c3ccc(-c4ccccc4)cc3)nc21 | 8.53%
55 | COc1nc(Nc2ccccc2)nc(-c2c(C)noc2C)n1 | -7.06%
56 | CSc1ncc(C(=O)NCCc2c[nH]c3ccccc23)c(C)n1 | -0.1%
57 | CC(C)C(=O)NC(C)c1nnc2n1CCN(Cc1ccc3cccnc3c1)CC2 (stereo unspecified) | 6.65%
58 | O=CN1CCN(CCC(=O)Nc2ccccc2)CC1 | -6.54%
59 | O=C(CSc1ccc(F)cc1)Nc1cccc2ccccc12 | -0.98%
60 | O=C(NCCOc1ccccc1)c1cnc(N2CCN(c3ccccn3)CC2)s1 | 1.31%
61 | CC1CCN(C(=O)C(NS(=O)(=O)c2ccc3c(c2)oc(=O)n3C)C(C)C)CC1 (stereo unspecified) | 6.52%
62 | COCC(=O)Nc1c(I)c(C(=O)NCC(O)CO)c(I)c(C(=O)N(C)CC(O)CO)c1I (stereo unspecified) | -9.51%
63 | CC(=O)Nc1nc(C(=O)Nc2nc(-c3sc(C)nc3C)cs2)cs1 | 13.5%
64 | O=C(NCc1ccsc1)c1ccc(-n2cccc2)cc1 | -3.28%
65 | CC(=O)Nc1ccc(NC(=O)c2ccc3nc(Br)sc3c2)cc1 | -3.64%
66 | CCOc1ccc(NC(=O)COc2cccc(C)c2C)cc1 | 6%
67 | Cc1nc(-c2cccc(NC(=O)C3CC(=O)c4ccccc43)c2)cs1 (stereo unspecified) | 4.74%
68 | CC(=O)c1cccc(-c2nc(Nc3ccc(Oc4ccccc4)cc3)c3ncn(-c4ccsc4)c3n2)c1 | 1.29%
69 | NC(=S)N/N=C/c1ccc([N+](=O)[O-])cc1 | 6.78%

Row | Compound | activation
70 | COc1ccc(OC)c(NC(=O)CSc2nnc3[nH]c(=O)c(C)c(C)n23)c1 | 3.38%
71 | O=C(COc1ccc([N+](=O)[O-])cc1)Nc1ccc2oc(-c3cccc(F)c3)nc2c1 | -7.11%
72 | CCOC(=O)c1ccc2nc(NC(=O)CSc3nc4ccccc4[nH]3)sc2c1 | 6.61%
73 | O=C(c1ccccc1)N1CCCCC(Sc2ncnc3sc4c(c23)CCCC4)C1=O (stereo unspecified) | 0.65%
74 | Brc1cnc(NC2CCCCC2)nc1 | 4.03%
75 | CCOc1ccc(NC(=O)N2CCN(CC)CC2)cc1 | 6.5%
76 | Cc1ccc(NCC(=O)N/N=C\c2ccc(I)o2)cc1 | -0.01%
77 | CCOc1cc2c(cc1OCC)C(c1ccc3ccccc3c1)NCC2 (stereo unspecified) | -1.89%
78 | Cc1cccc(-n2nc3c(c2NC(=O)CCC2CCCCC2)CS(=O)(=O)C3)c1C | 7.21%
79 | O=C(CN1C(=O)c2ccccc2C1=O)NC(c1ccccc1)c1ccc(Br)cc1 (stereo unspecified) | -12.4%
80 | CC(C)(C)C1(O)CCN2C[C@H]3c4ccccc4CCc4cccc(c43)[C@@H]2C1 (stereo partly specified) | 2.66%
81 | CCOC(=O)Cc1coc(NC(=O)c2ccc(Cl)cc2)n1 | 16.4%
82 | CC(/C=N\NC(=O)CSc1nc(C)cc(C)n1)=C\c1ccccc1 | -12.7%
83 | COc1ccc(Br)cc1C(=O)NCC1COc2ccccc2O1 (stereo unspecified) | -9.64%
84 | CC(=O)Oc1cccc(N2C(=O)C3C4c5ccccc5C(C)(c5ccccc54)C3C2=O)c1 (stereo unspecified) | -7.48%
85 | C=CCn1c(=O)c2ccc(C(=O)NCc3ccc4c(c3)OCO4)cc2n(CC(N)=O)c1=O | 5.23%
86 | O=C(CC1C(=O)NCCN1C(=O)c1ccc([N+](=O)[O-])cc1)Nc1cccc(Cl)c1 (stereo unspecified) | 8.78%
87 | O=C(Nc1ccc2[nH]ncc2c1)N1CCCNCC1 | 3.8%
88 | CCCOC(=O)C1=C(C)NC(=O)NC1c1ccc(Br)cc1 (stereo unspecified) | -8.21%
89 | COc1ccc(N2C(=O)C(Cl)=C(Nc3ccc(C)cc3)C2=O)cc1 | 9.02%
90 | O=C(O)/C=C/c1ccccc1Cl | -5.81%
91 | COc1cc([N+](=O)[O-])ccc1NC(=S)NCc1cc(C)n(C)n1 | -4.23%
92 | COc1cc(C(C)=Nc2c(C)n(C)n(-c3ccccc3)c2=O)cc(O)c1OC | 3.69%

Row | Compound | activation
93 | CCN(CC)c1nc(Nc2ccccc2)nc(Nc2ccccc2)n1 | 5.68%
94 | COC(=O)CN1C=C(C(=O)OC)C(c2ccc(OC)c(O)c2)C(C(=O)OC)=C1 | 20.6%
95 | CCc1ccc(-n2c(C)c(C)n3c4c(=O)n(CC)c(=O)n(C)c4nc23)cc1 | -2.08%
96 | COc1cccc(/C=C(\C#N)c2nc3ccc(C)cc3[nH]2)c1OC | 17.6%
97 | FC(F)(F)c1ccc(Cn2cnc3c(NCc4cccc(C(F)(F)F)c4)nc(Nc4ccc(N5CCOCC5)cc4)nc32)cc1 | -10.4%
98 | COc1ccc(OC)c(/C=N/n2nnnc2N)c1 | -3.22%
99 | COc1ccccc1C1CCCN1C(=O)C1CCN(c2nc(C)c3ccccc3n2)CC1 (stereo unspecified) | 0.39%
100 | O=S(=O)(c1ccc(F)cc1)N1CCN(CCCc2ccccc2)CC1 | 15.2%
101 | CN(Cc1nc(-c2ccc3c(c2)OCO3)no1)C1CCCc2ccccc21 (stereo unspecified) | 0.92%
102 | C=CCN(c1ccc(C(=O)Nc2ccc(OCc3ccccc3)cc2)cc1)S(C)(=O)=O | -10.1%
103 | Cc1ccc(NC(=O)c2cccc(N(C)C)c2)cc1NC(=O)c1ccc(O)cc1 | -0.12%
104 | CC(C)(C)OC(=O)N1CCC[C@H](Cn2cc(C(=O)O)nn2)C1 | 2%
105 | CCCCc1ccc(N=Cc2nc(-c3cccc4ccccc34)oc2O)cc1 | -7.98%
106 | COc1cccc(/C=C2/C(=O)NC(=O)N(c3ccccc3F)C2=O)c1 | 15.2%
107 | CCCOC1(C(F)(F)F)NC(=O)N(c2ccc(C(C)C)cc2)C1=O (stereo unspecified) | -7.99%
108 | CCOC(=O)c1cccc(NC(=O)/C=C/c2ccccc2)c1 | 2.43%
109 | Cc1ccccc1CC1(CO)CCCN(Cc2ccncc2)C1 (stereo unspecified) | -3.82%
110 | Cc1[nH][nH]c(=O)c1C(c1ccc(-c2ccc(F)cc2[N+](=O)[O-])o1)c1c(C)[nH][nH]c1=O | 9%
111 | O=C(NCc1nnc(SCC(=O)N2N=C(c3cccs3)CC2c2ccc(F)cc2)n1Cc1ccccc1)c1cccc(F)c1 (stereo unspecified) | -10.8%
